Results taken from the supplement of paper PMC10338343.
± gives the standard deviation. Over roughly 3,700 sequences, “pre-steady-state target cleavage rate” has its median near 0.02; the highest 2% begin near 0.23. The full list was thinned out, with the highest values kept by preference.

The sequences below were run on MILI (PIWIL2) piRISC loaded with Kctd7 piRNA (26 nt) (assay: pre-steady-state target cleavage rate (min^-1); MIWI and MILI are mouse PIWI proteins and EfPiwi is from a freshwater sponge; tags in brackets are library labels; higher = faster piRNA-guided slicing of the target). Conditions: guide: Kctd7 piRNA 5'p-UGUUAAUCUCUCAGAGAAGGUGACAG; auxiliary factor: 500 nM mouse GTSF1.
Method: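 Cleave-'n-Seq: a library of target RNAs (target site embedded in constant flanks, ACAGCATTCCGCGTTAGTGATATCCG... 5' flank; DNA-blocked outside the site) at 0.1 nM was incubated with 1 nM active mouse MILI or MIWI piRISC (synthetic 5'-monophosphorylated piRNA guide) with or without 500 nM mouse GTSF1 at 33 °C for 1 min to 16 h. Uncleaved targets were sequenced and normalised to non-target controls, and the pooled three trials were fitted to a burst-and-steady-state model to give the pre-steady-state cleavage rate (min^-1; k3 is constrained to at most 1e-4). Sequence is the target site only; target names encode pairing extent (gX:gY) and contiguous / 1-mismatch / 2-mismatch / bulge geometry. Fits with R² ≤ 0 are excluded.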
In the case of UAGUGAGUGACCUUCUCUGAGAGAUUAUGA, the “pre-steady-state target cleavage rate” value is reported as 0.0378 ± 0.011. With UAGUGAGUCACCUUCUUUGAGAGAUUAACA the “pre-steady-state target cleavage rate” value was 0.334 ± 0.029. For “UAGUGUGUCACCUUCUCUGAGAGAUUAACA [g2:g25:cont:t1A]”, the “pre-steady-state target cleavage rate” value was 0.216 ± 0.015. UAGUGAGUCACCUUCUCUGACAGUUUAACA was tested, and the “pre-steady-state target cleavage rate” value was 0.0134 ± 0.0052. In the case of UAGUCUCUCACCUUCUCUGAGAGUUUAACA, the “pre-steady-state target cleavage rate” value is reported as 0.183 ± 0.024. In the case of UAGUGUGUCACCUUCUCUGAGAGAUUAAACA, the “pre-steady-state target cleavage rate” value is reported as 0.214 ± 0.029. In the case of UAGUGUGUCACCUUUCUCUGAGAGAUUAACA, the “pre-steady-state target cleavage rate” value is reported as 0.187 ± 0.016. In the case of UAGUGUGUCACCUUCUCUGAGAGCAUUAACA, the “pre-steady-state target cleavage rate” value is reported as 0.17 ± 0.022. With UAGUGACAGACCUUGUCUGAGAGAUUAACA the “pre-steady-state target cleavage rate” value was 0.0481 ± 0.0096. For UAGUGAGUCACCUUCUUCUGAGAGAUUAACA, the “pre-steady-state target cleavage rate” value was 0.0918 ± 0.028. For UAGUCUGUCACCUUCUCUGAGAGAUAUAACA, the “pre-steady-state target cleavage rate” value was 0.235 ± 0.03. For UAGUGACUCACCUUCUGUGAGAGAUUUUGA, the “pre-steady-state target cleavage rate” value was 0.00903 ± 0.0039. For UAGUCUGUCACCUUCUCUGUGAGUUUAACA, the “pre-steady-state target cleavage rate” value was 0.0314 ± 0.0059. With UAGUGACACACGAUCUCUGAGAGAUUAACA the “pre-steady-state target cleavage rate” value was 0.0352 ± 0.0045. For UAGUGAGUCAGCUACUCUGAGAGAUUAACA, the “pre-steady-state target cleavage rate” value was 0.135 ± 0.01. In the case of UAGUGUGUCACCUUCUCUGAAAGAUUAACA, the “pre-steady-state target cleavage rate” value is reported as 0.0569 ± 0.011. In the case of UAGUCUGUCACCUUCUCUGAGAGCUUAACA, the “pre-steady-state target cleavage rate” value is reported as 0.148 ± 0.016. With UAGUGUGUCACCUUCUCUGUGAGUUUAACA the “pre-steady-state target cleavage rate” value was 0.0386 ± 0.0085. With UAGUGAGUCACCUUCUCUGAGAGUAUAACA the “pre-steady-state target cleavage rate” value was 0.144 ± 0.057. With UAGUGACAGACCUACUCUGAGAGAUUUACA the “pre-steady-state target cleavage rate” value was 0.0238 ± 0.0093. With UAGUCUGUCAACCUUCUCUGAGAGAUUAACA the “pre-steady-state target cleavage rate” value was 0.0716 ± 0.011. UAGUCACUCACCUUCUCUGAGAGAUUAACA was tested, and the “pre-steady-state target cleavage rate” value was 0.207 ± 0.0095. In the case of UAGUGUGUCACCUUCUCUGAGAGAUUACCA, the “pre-steady-state target cleavage rate” value is reported as 0.197 ± 0.037. UAGUGAGUGACCUUCUCUGAGAGAUAAACA was tested, and the “pre-steady-state target cleavage rate” value was 0.0814 ± 0.021. In the case of UAGUCUGUCACCAACUCUGAGAGAUUAAGA, the “pre-steady-state target cleavage rate” value is reported as 0.047 ± 0.0083. UAGUGUGUCACCUUCUCUGAGAGAUUACA was tested, and the “pre-steady-state target cleavage rate” value was 0.122 ± 0.036. With UAGUGACAGUGCUUCUCUGAGAGAAUUAACA the “pre-steady-state target cleavage rate” value was 0.0127 ± 0.0041. For UAGUCAGUCACCUUCUCUGAGAGAUUAACA, the “pre-steady-state target cleavage rate” value was 0.249 ± 0.016. With UAGUGUGAUCACCUUCUCUGAGAGAUUAACA the “pre-steady-state target cleavage rate” value was 0.24 ± 0.018. With UAGUCUGUCACCUUCUCUGAGAGAUUACACA the “pre-steady-state target cleavage rate” value was 0.153 ± 0.022. For UAGUGAGUCAGCUUCUCUGAGAGAUUUACA, the “pre-steady-state target cleavage rate” value was 0.1 ± 0.018. In the case of UAGUCUGUCACCAUCACUGAGAGAUUAACA, the “pre-steady-state target cleavage rate” value is reported as 0.11 ± 0.0083. In the case of UAGUCUGUCACCUUCUCUGAGAGAUCAACA, the “pre-steady-state target cleavage rate” value is reported as 0.114 ± 0.018. With UAGUGAGUCACCUUCUCUGAGAGAUUCAACA the “pre-steady-state target cleavage rate” value was 0.279 ± 0.054. For UAGUCUUCACCUUCUCUGAGAGAUUAACA, the “pre-steady-state target cleavage rate” value was 0.213 ± 0.019. In the case of UAGUCUGUCUCCUUCUCUGAGAGAUUAAGA, the “pre-steady-state target cleavage rate” value is reported as 0.054 ± 0.012. In the case of UAGUGUGUCACCUUCUCUGAGAAUUAACA, the “pre-steady-state target cleavage rate” value is reported as 0.0848 ± 0.036. UAGUCUGUCACCUUCUCUGAGAGAUUAAUCA was tested, and the “pre-steady-state target cleavage rate” value was 0.258 ± 0.041. With UAGUGUGUCAGCUUCUGUGAGAGAUUAACA the “pre-steady-state target cleavage rate” value was 0.129 ± 0.013. For UAGUGUGUCACCUUCUCUGAGAGUUUAACA, the “pre-steady-state target cleavage rate” value was 0.316 ± 0.078. For UAGUCUGUCACCUUCUCUGAGAGAUUAAUA, the “pre-steady-state target cleavage rate” value was 0.118 ± 0.02. UAGUGAGUCUCCUUCACUGAGAGAUUAACA was tested, and the “pre-steady-state target cleavage rate” value was 0.166 ± 0.016. UAGUGACUCACCUUCUCUGAGAGUUUAACA was tested, and the “pre-steady-state target cleavage rate” value was 0.118 ± 0.028. For UAGUGAGUCACCUUCUCUGAGAGAUAACA, the “pre-steady-state target cleavage rate” value was 0.107 ± 0.038. With UAGUGUGUCACCUACUCUGAGACAUUAACA the “pre-steady-state target cleavage rate” value was 0.0742 ± 0.019. For UAGUGUGUCACCUUGCUCUGAGAGAUUAACA, the “pre-steady-state target cleavage rate” value was 0.248 ± 0.061. In the case of UAGUGUGUCACCUUCUGUCAGAGAUUAACA, the “pre-steady-state target cleavage rate” value is reported as 0.039 ± 0.0051. For UAGUCUGUCACCUUCUCUGAGAGACUAACA, the “pre-steady-state target cleavage rate” value was 0.149 ± 0.027. For UAGUGACACACCAACUCUGAGAGAUUAAGA, the “pre-steady-state target cleavage rate” value was 0.018 ± 0.0037. With UAGUGACAGUGCUUCUCUGAGACAUAAACA the “pre-steady-state target cleavage rate” value was < 0.0001. With UAGUGUCUCACCUUCUCUGAGAGAUUUACA the “pre-steady-state target cleavage rate” value was 0.196 ± 0.043. In the case of UAGUGUGUCACCUACUCUGAGAGAUUAAGA, the “pre-steady-state target cleavage rate” value is reported as 0.1 ± 0.023. For “UAGUGAGUCACCUUCUCUGAGAGAUUAACU [g2:g24:cont:t1U]”, the “pre-steady-state target cleavage rate” value was 0.288 ± 0.038. In the case of UAGUGACUCACCUUCUCGAGAGAUUAACA, the “pre-steady-state target cleavage rate” value is reported as 0.02 ± 0.0065. In the case of UAGUGUGUCACCUUCCCUGAGAGAUUAACA, the “pre-steady-state target cleavage rate” value is reported as 0.301 ± 0.056. For UAGUGACUCACCUUCUCUGAGAGAUUCAACA, the “pre-steady-state target cleavage rate” value was 0.221 ± 0.035. UAGUGAGUCACCUUCUCUGAGAGAUUACA was tested, and the “pre-steady-state target cleavage rate” value was 0.153 ± 0.033. UAGUGACAGACCUUCUCUGAGACGAUUAACA was tested, and the “pre-steady-state target cleavage rate” value was 0.0176 ± 0.0081. UAGUCUGUCACCUUGUCUGAGAGAUUAACA was tested, and the “pre-steady-state target cleavage rate” value was 0.133 ± 0.016. In the case of UAGUGACACACCUUCUCUGAGAGAUUCACA, the “pre-steady-state target cleavage rate” value is reported as 0.258 ± 0.057. UAGUGACACUCCUUCUCUGAGUGAUUAACA was tested, and the “pre-steady-state target cleavage rate” value was 0.00415 ± 0.0032. UAGUGACAGUGGAAGAGUGACAGAUUAACA was tested, and the “pre-steady-state target cleavage rate” value was < 0.0001. With “UAGUGUGUCACCUUCUCUGAGAGAUUAACU [g2:g25:cont:t1U]” the “pre-steady-state target cleavage rate” value was 0.187 ± 0.015. UAGUGAGUCACCUUCUCUGAGAGAUCUAACA was tested, and the “pre-steady-state target cleavage rate” value was 0.171 ± 0.035. In the case of UAGUGUGUCACCUUCUCUGAGAGAUUCACA, the “pre-steady-state target cleavage rate” value is reported as 0.239 ± 0.049. UAGUGAGUCACCUGCUCUGAGAGAUUAACA was tested, and the “pre-steady-state target cleavage rate” value was 0.169 ± 0.018. UAGUGACAGUCCUUCUCUGAGUCAUUAAGA was tested, and the “pre-steady-state target cleavage rate” value was < 0.0001. UAGUGAGUCACCUUCUCUGAGAGAUUAAGA was tested, and the “pre-steady-state target cleavage rate” value was 0.219 ± 0.035. UAGUCUGUCACCUUCCUGAGAGAUUAACA was tested, and the “pre-steady-state target cleavage rate” value was 0.0844 ± 0.028. With UAGUGUGUCACCUUCUCUGAGAGAUCUAACA the “pre-steady-state target cleavage rate” value was 0.306 ± 0.071. UAGUGACUGUCCUUCUCUGAGAGAUUAACA was tested, and the “pre-steady-state target cleavage rate” value was 0.2 ± 0.016. With UAGUGACUCACGUUCUCUGAGAGAUUUACA the “pre-steady-state target cleavage rate” value was 0.0554 ± 0.015. UAGUGAGUCACCUUCCUCUGAGAGAUUAACA was tested, and the “pre-steady-state target cleavage rate” value was 0.148 ± 0.019. With UAGUGAGUCACCUUCUCUGAGGAGAUUAACA the “pre-steady-state target cleavage rate” value was 0.0247 ± 0.011. For UAGUGACUCACCUAGUCUGAGAGAUUAACA, the “pre-steady-state target cleavage rate” value was 0.0896 ± 0.0089. For UAGUGUGUCACCUUCUCAGAGACAUUAACA, the “pre-steady-state target cleavage rate” value was 0.117 ± 0.025. For UAGUGACACACCUUCUCUGAUGAGAUUAACA, the “pre-steady-state target cleavage rate” value was 0.00949 ± 0.0043. In the case of UAGUGACUCACCUUCAGUGAGAGAUUAACA, the “pre-steady-state target cleavage rate” value is reported as 0.0471 ± 0.0078. In the case of UAGUGAGUCACCUUCUCUGAAGAGAUUAACA, the “pre-steady-state target cleavage rate” value is reported as 0.0119 ± 0.0044. With UAGUCUGUCACCUUGCUCUGAGAGAUUAACA the “pre-steady-state target cleavage rate” value was 0.299 ± 0.059. UAGUCUGUCACCUUCUCUGAGAGAUGUAACA was tested, and the “pre-steady-state target cleavage rate” value was 0.211 ± 0.03. In the case of UAGUCUGUCACCUACUCUGAGAGAAUAACA, the “pre-steady-state target cleavage rate” value is reported as 0.0882 ± 0.017.
